Drawing on the OligoGym collection, this text covers sensor-assay potency score (higher = more potent) for 40 sequences.
Further: reference of the scale not given here.

The target of the first assay is HMP19. The experiment in a line: pooled miR-30 sensor sort-seq; sequence = guide strand. Conditions: shRNA.
On to TTCTTGTCTTCACAATCACCTT, for which the sensor-assay potency score (higher = more potent) is -1.21. On the same count and under the same terms, under TCTTGTCTTCACAATCACCTTT stands -0.0794; under TAAGTGATTAACCTCCAAGGGA, -0.21. The same measure, in the same setting: the value for TTATAGACGAATCCCTCTGGGC was -0.74.

Regarding TTGGTTCCCTTCTCGCTGGGGT, the sensor-assay potency score (higher = more potent) turned out to be 0.36. The same measure, in the same setting: the value for TATCGGTTCAGACAACTCCAGC was -1.43; that for TTGTACATGAGCCTGACTCGGC was -0.338; that for TTGTTCTTCTGTTCCGGCTGAT was 0.313. With TTCACAATCACCTTTTCTGGAG, the sensor-assay potency score (higher = more potent) was -0.586.

The sequence TTCGGCACCCGGAACTTCCCTT showed a sensor-assay potency score (higher = more potent) of -0.311. For TAAACCACCAGGAACACGATGC, the sensor-assay potency score (higher = more potent) was -0.408.

TACAGTGTTGTCTTGTAACTGG returned a sensor-assay potency score (higher = more potent) of -0.189.

The target of another assay is HMX2. The description is as above. To be noted: shRNA.
With TTCTCTTCTTTAAAGTCCGAGT, the sensor-assay potency score (higher = more potent) was -1. In turn, TAAAGTCCGAGTGCGAAGGAGA showed a sensor-assay potency score (higher = more potent) of -1.28.

Take TCCGAGGACACGGACAGGCTGC: the sensor-assay potency score (higher = more potent) is -1.46.

Sequence TGTATAGGTTGTAGAGAGGTAA gave a sensor-assay potency score (higher = more potent) of -0.622.

As to TGGAACCAAGTCTTTACCTGGG, the sensor-assay potency score (higher = more potent) is -0.326. Still for that read-out and setting: under TTCTTTAAAGTCCGAGTGCGAA stands -1.59. TGAAGCTGGAGACGCCACCGGC displayed a sensor-assay potency score (higher = more potent) of -0.77. As for ATGGACTGGATGGTGAAGCTGG, the sensor-assay potency score (higher = more potent) is -1.05.

TTTCTCTTCTTTAAAGTCCGAG gave a sensor-assay potency score (higher = more potent) of -0.831.

Sequence TCTTCTTCTTGGCCGCGCCGGC registered a sensor-assay potency score (higher = more potent) of -1.36. TTAAAGTCCGAGTGCGAAGGAG came in with a sensor-assay potency score (higher = more potent) of -0.61. On the same count and under the same terms, under TCGAGCTGGTACACCTGGCTGC stands -0.393.

Another assay concerns the target HNF1A. Described as above. To be noted: shRNA.
As for TAGGACTTGACCATCTTCGCCA, the sensor-assay potency score (higher = more potent) amounted to 0.419. Sequence ATGAAGGTCTCGATGACGCTGT returned a sensor-assay potency score (higher = more potent) of 0.222. Take TAGCGTCTCTCGCTCCTCCTTG: the sensor-assay potency score (higher = more potent) was -0.628.

As for TTGCTGGAGTCTGAGCTCTGGT, the sensor-assay potency score (higher = more potent) was -1.14. The same measure, in the same setting: the value for TTCTGTACTCAGCAGGCTGTGG was -0.687; that for TTGATGACCGGCACACTCTGTG was 0.355; that for TGAGCTCTGGTACAGCACCAGG was -1.55. The sequence TACAGCACCAGGCTGCTGGAGG gave a sensor-assay potency score (higher = more potent) of -0.908. ATCGTCGTCCGTCTCGTCCTCG returned a sensor-assay potency score (higher = more potent) of -0.832. In turn, TTGTAGACACGCACCTCCGTGA showed a sensor-assay potency score (higher = more potent) of -0.58. Sequence TGGTTGGTAGCTCATCACCTGT returned a sensor-assay potency score (higher = more potent) of -1.74. In the case of TACTTCTGCAGTCTCACTGGTC, the sensor-assay potency score (higher = more potent) was -0.169.

The next assay has as its target HNRNPL. The description is as above. To be noted: shRNA.
Take TTGTGTAGTCCCAAGTATCCTG: the sensor-assay potency score (higher = more potent) is 0.0698. Same read-out and setting: under TAGTGTAAAGAACATCCGTGGT stands -0.214. The same measure, in the same setting: the value for TTGAACTGAGTCAAATTCCACC was -0.367.

The sequence TCTTGAACACATTCAAGCGTGT had a sensor-assay potency score (higher = more potent) of 0.0553.
